RecA intein inh: Mtb RecA intein splicing inhibition; P9WHJ3; cell-free RecA intein splicing, fluorescence; inhibition, % (test concentration not listed); 290,000 tested, 0.75% active; AID 2221; in the data active means inhibition above about 30%; inconclusive means no clear call, values can overlap the other calls;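 further: 0% = vehicle wells and 100% = reference inhibitor control wells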
Rv3671c inh: Rv3671c (M. tuberculosis) protease inhibition | inhibition, % at 5.96 µM | 320,000 tested, 0.048% active | P9WHR9 | AID 2606; in the data active means inhibition above about 38%;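 further: extracellular domain of Rv3671c used as enzyme; 0% = enzyme with DMSO and 100% = no enzyme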
Mtb UGM inh: inhibitors of M. tuberculosis UDP-galactopyranose mutase; P9WIQ1; purified UGM, fluorescence polarization probe displacement; inhibition, % at 10 µM; 320,000 tested, 0.06% active; AID 504406; in the data active means inhibition above about 10%, passing the limit was not always enough; inconclusive means no clear call, values can overlap the other calls
Target sequence (P9WIQ1 whole entry, looked up): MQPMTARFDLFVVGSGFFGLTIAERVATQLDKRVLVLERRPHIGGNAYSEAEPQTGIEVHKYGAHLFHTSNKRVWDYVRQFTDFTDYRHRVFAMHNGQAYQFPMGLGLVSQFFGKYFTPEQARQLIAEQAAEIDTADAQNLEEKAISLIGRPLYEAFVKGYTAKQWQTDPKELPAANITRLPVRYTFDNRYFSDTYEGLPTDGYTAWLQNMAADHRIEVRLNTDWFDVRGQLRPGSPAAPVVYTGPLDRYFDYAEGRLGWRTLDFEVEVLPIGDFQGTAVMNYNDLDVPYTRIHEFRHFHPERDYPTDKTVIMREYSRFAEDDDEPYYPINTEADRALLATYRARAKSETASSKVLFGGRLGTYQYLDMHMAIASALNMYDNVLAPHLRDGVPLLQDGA
FBA Mtb inh: inhibits M. tuberculosis FBA enzyme | AID 588726 | 360,000 tested, 2.3% active | purified M. tuberculosis FBA, fluorescence read-out | inhibition, % at 1 µM; in the data active means inhibition above about 27%;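 further: 0% = vehicle and 100% = reference inhibitor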
GDH-TPI counter: counter-screen for M. tuberculosis FBA inhibitors: GDH-TPI coupled enzymes; GDH-TPI coupled enzyme counterscreen, NADH absorbance; inhibition, % at 4.8 µM; 360,000 tested, 1.2% active; AID 588335; in the data active means inhibition above about 30%;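 further: 0% = DMSO wells and 100% = wells lacking the enzyme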
Mtb bLac sens: beta-lactam sensitization of Mtb H37Rv; M. tuberculosis H37Rv growth with meropenem, percent inhibition; inhibition, % at 25 µM; 330,000 tested, 0.27% active; AID 434955; call rule not given here;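 further: growth measured after seven days incubation then overnight dye step; 0% = bacteria only wells and 100% = bacteria with antibiotic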
The depositor's hits bear a star. Sampled rows, rich in hits. Any-hit rate of the full collection: about 4%.

How did FC(F)(F)c1cccc(CNC(=S)Nc2ccccc2)c1 do in these assays?
RecA intein inh: 2; Rv3671c inh: -15; Mtb UGM inh: 1; FBA Mtb inh: 4; GDH-TPI counter: 7; Mtb bLac sens: 4

How did Cc1c(C(=O)O)sc2nc(-c3cccs3)cc(C(F)(F)F)c12 do in these assays?
RecA intein inh: 3; Rv3671c inh: 5; Mtb UGM inh: 1; FBA Mtb inh: 32*; GDH-TPI counter: 21; Mtb bLac sens: -4

Results for C=CCNC(=S)N1CCC(C(=O)c2ccc3c(c2)OCCO3)CC1 ?
RecA intein inh: -2; Rv3671c inh: 3; Mtb UGM inh: 1; FBA Mtb inh: -1; GDH-TPI counter: -2; Mtb bLac sens: -1

What do the screens show for `CC(=O)/C(N=Nc1ccc(-n2ccc(C(F)(F)F)n2)cc1)=C(\C)O`?
RecA intein inh: 3; Rv3671c inh: 13; Mtb UGM inh: 1; FBA Mtb inh: -1; GDH-TPI counter: 35*; Mtb bLac sens: 9

What do the screens show for `COCCCNC(=O)/C(C#N)=C/c1c(N2CCN(c3ccccc3)CC2)nc2c(C)cccn2c1=O`?
RecA intein inh: -18; Rv3671c inh: 4; Mtb UGM inh: 3; FBA Mtb inh: 10; GDH-TPI counter: 9; Mtb bLac sens: 0

Results for CCC(=O)NCCNC(=O)c1c(SC)nsc1SC ?
RecA intein inh: -1; Rv3671c inh: 4; Mtb UGM inh: 1; FBA Mtb inh: -1; GDH-TPI counter: 2; Mtb bLac sens: -11

How did c1ccc2nc3c(nc2c1)[nH]c1ccccc13 do in these assays?
RecA intein inh: -2; Rv3671c inh: 0; Mtb UGM inh: -1; FBA Mtb inh: 1; GDH-TPI counter: 18; Mtb bLac sens: -3

What do the screens show for `COc1ccc(C(=O)N[C@H](C(=O)Nc2nc3c(s2)CCCC3)C(C)C)cc1`?
RecA intein inh: 7; Rv3671c inh: 0; Mtb UGM inh: 0; FBA Mtb inh: active; GDH-TPI counter: -2; Mtb bLac sens: 61

Results for Cc1ccc(/C=N/NC(=O)CNC(=O)c2ccc(S(=O)(=O)N3CCCC3)cc2)o1 ?
RecA intein inh: 3; Rv3671c inh: -3; Mtb UGM inh: -2; FBA Mtb inh: -5; GDH-TPI counter: 11; Mtb bLac sens: -3

What do the screens show for `Cc1c(N2C(=O)CSC2c2ccccc2)c(=O)n(-c2ccccc2)n1C` (stereo not drawn)?
RecA intein inh: 5; Rv3671c inh: 8; Mtb UGM inh: 0; FBA Mtb inh: 2; GDH-TPI counter: -6; Mtb bLac sens: -9

Results for CCN(CC)CCNC(=O)c1ccc(NC(=O)/C=C/c2cc(OC)c(OC)c(OC)c2)cc1 ?
RecA intein inh: -2; Rv3671c inh: -1; Mtb UGM inh: -1; FBA Mtb inh: 4; GDH-TPI counter: 36*; Mtb bLac sens: 7

What do the screens show for `CCc1[nH]nc2c1C(c1cccnc1)C(C#N)=C(N)O2` (stereo not drawn)?
RecA intein inh: 45*; Rv3671c inh: -6; Mtb UGM inh: 1; FBA Mtb inh: 3; GDH-TPI counter: 11; Mtb bLac sens: -4

What do the screens show for `O=C(Nc1nc2c(F)cccc2s1)c1ccco1`?
RecA intein inh: -1; Rv3671c inh: -16; Mtb UGM inh: -4; FBA Mtb inh: 6; GDH-TPI counter: 36*; Mtb bLac sens: -4

What do the screens show for `CSCc1ccc(C(=O)NCc2ccc(F)cc2)cc1`?
RecA intein inh: 3; Rv3671c inh: -6; Mtb UGM inh: -2; FBA Mtb inh: 3; GDH-TPI counter: 6; Mtb bLac sens: 0

What do the screens show for `CCN(CC)CCn1c(-c2ccc(C)cc2)nc(=S)c2c1CC(C)(C)OC2`?
RecA intein inh: -1; Rv3671c inh: -9; Mtb UGM inh: 0; FBA Mtb inh: -2; GDH-TPI counter: 32*; Mtb bLac sens: -6

Results for CNC(=S)N1N=C(c2cccs2)CC1c1ccc(F)cc1 (stereo not drawn) ?
RecA intein inh: -1; Rv3671c inh: 5; Mtb UGM inh: -5; FBA Mtb inh: 8; GDH-TPI counter: 36*; Mtb bLac sens: -2

Results for CCOP(=O)(OCC)c1nc(-c2cccc3ccccc23)oc1NCc1ccc(OC)cc1 ?
RecA intein inh: 0; Rv3671c inh: 0; Mtb UGM inh: -3; FBA Mtb inh: 169*; GDH-TPI counter: -3; Mtb bLac sens: -1

How did COc1ccc(/C=N/NC(=O)C(=O)N2CCCC2)cc1 do in these assays?
RecA intein inh: -1; Rv3671c inh: -11; Mtb UGM inh: -1; FBA Mtb inh: -1; GDH-TPI counter: 5; Mtb bLac sens: -3

Results for C=C1CCN([C@H](C(=O)NCc2ccc(Cl)c(Cl)c2)C(C)C)S(=O)(=O)c2ccccc21 ?
RecA intein inh: 5; Rv3671c inh: -15; Mtb UGM inh: -1; FBA Mtb inh: 1; GDH-TPI counter: 6; Mtb bLac sens: 2

How did O=c1[nH]nc(N/N=C/c2ccccc2OC(F)F)c(=O)[nH]1 do in these assays?
RecA intein inh: -11; Rv3671c inh: -1; Mtb UGM inh: 0; FBA Mtb inh: 3; GDH-TPI counter: 42*; Mtb bLac sens: 0

What do the screens show for `CCc1ccc2c(c1)C(c1ccc([N+](=O)[O-])cc1)=NNC(c1ccc(Br)cc1)=N2`?
RecA intein inh: 1; Rv3671c inh: -10; Mtb UGM inh: 52*; FBA Mtb inh: -4; GDH-TPI counter: 1; Mtb bLac sens: 60

How did CC1(C(=O)NCC2CC2)Cc2c(-c3ccccc3)ccnc2O1 (stereo not drawn) do in these assays?
FBA Mtb inh: 0; GDH-TPI counter: -6

Results for COc1ccc(C(=O)/C=C/Nc2ccc(S(N)(=O)=O)cc2)cc1OC ?
RecA intein inh: -9; Rv3671c inh: 7; Mtb UGM inh: 0; FBA Mtb inh: 8; GDH-TPI counter: 58*; Mtb bLac sens: 1

How did O=C(Nc1ccc(O)cc1)/C(=C\C=C\c1ccccc1)NC(=O)c1ccccc1 do in these assays?
RecA intein inh: 8; Rv3671c inh: -4; Mtb UGM inh: -3; FBA Mtb inh: 1; GDH-TPI counter: 74*; Mtb bLac sens: -7

How did Cc1ccc(/C=C2/C(=O)N(c3ccccc3)C(=S)N2C)o1 do in these assays?
RecA intein inh: 0; Rv3671c inh: -14; Mtb UGM inh: 1; FBA Mtb inh: -6; GDH-TPI counter: 16; Mtb bLac sens: -5

Results for O=C(CC1CCCC1)Nc1ccc2c(c1)CCC2 ?
RecA intein inh: 4; Rv3671c inh: 2; Mtb UGM inh: -1; FBA Mtb inh: -2; GDH-TPI counter: -3; Mtb bLac sens: 1

How did Nc1nccc(/C=C/c2c(F)cccc2Cl)n1 do in these assays?
RecA intein inh: 2; Rv3671c inh: -7; Mtb UGM inh: -1; FBA Mtb inh: 13; GDH-TPI counter: 12; Mtb bLac sens: 5

Results for O=C(c1cccnc1)N1CCN(c2ccccc2Cl)CC1 ?
RecA intein inh: -1; Rv3671c inh: 0; Mtb UGM inh: -2; Mtb bLac sens: 7

How did Cc1ccc(OCCNC(=O)[C@H]2O[C@@H](n3ccc(=O)[nH]c3=O)[C@H](O)[C@@H]2O)cc1C do in these assays?
FBA Mtb inh: -1

Bioassay records from PubChem BioAssay.
